This is an account of results in PubChem BioAssay AID720489 (Milwaukee Institute for Drug Discovery, 2013).

The other results are listed elsewhere or left out. Active and inactive are the calls of the source.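 The calls were made as follows: active = fluorescence interference ratio at or below 0.8 quencher or at or above a set limitenhancer; inactive = the rest.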

This test is described as follows: compounds quenching or enhancing NS3h-DNA Cy5 signal – biochemical, ChemBridge library, Cy5-DNA-NS3h complex, artefact control for HCV NS3 helicase inhibitor project, confirmation (AID 720489).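 Also: ratio of compound fluorescence to mean of negative controls so 1 means no interference.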 The conditions noted are these: Cy5-dT15 DNA/NS3h fluorescence interference counterscreen; at 100 µM. (In general: Counterscreens check selectivity or assay interference.)
Consider `CCN(CC)c1ccc(C=C2C(=O)N(C)C(=O)N(C)C2=O)c(O)c1`, for which the fluorescence interference ratio was 1 (inactive). `COc1cc(C=C2C(=O)NC(=O)NC2=O)ccc1OCCOc1ccc([N+](=O)[O-])cc1`: the fluorescence interference ratio was 0.667 (active). As to `COc1ccc(N2C(=O)C=CC2=O)c([N+](=O)[O-])c1`, the fluorescence interference ratio was 0.746 (active).

On to `O=C(NC(=S)Nc1ccc(-c2nc3cc(Cl)ccc3o2)cc1)c1ccco1`, for which the fluorescence interference ratio is 1.01 (inactive). In the case of `C=CCN1C(=O)/C(=C\c2cc(OC)c(O)c([N+](=O)[O-])c2)C(=O)NC1=S`, the fluorescence interference ratio was 0.746 (active). Turning to `COc1cc(/C(O)=C(\C#N)c2nc3ccccc3n2C)cc(OC)c1OC`, the fluorescence interference ratio is 0.722 (active). Regarding `CCOc1ccc(C=C2C(=O)NC(=O)NC2=O)cc1Cl`, the fluorescence interference ratio was 0.902 (inactive). On to `Cc1ccc(C(=O)NCCNc2ccc([N+](=O)[O-])cc2)cc1`, for which the fluorescence interference ratio is 0.955 (inactive). On to `N#Cc1c(N)nc2sc(C(=O)Nc3ccccc3)c(N)c2c1-c1ccco1`, for which the fluorescence interference ratio is 0.783 (active). With `O=c1c2c(nc3cc(-c4cccc(F)c4)[nH]n13)CCS2`, the fluorescence interference ratio is 0.718 (active).

On to `CCN(CC)c1ccc(NC(=O)/C(=C\c2ccccc2)NC(C)=O)cc1`, for which the fluorescence interference ratio is 1.09 (inactive).

In the case of `O=C1NC(=O)C(=Cc2cc([N+](=O)[O-])cc(Br)c2O)C(=O)N1`, the fluorescence interference ratio is 0.747 (active). For the compound `CC(C)(C)N1C(=O)NC(=O)C(=Cc2cccs2)C1=O`, the fluorescence interference ratio was 0.788 (active).

In the case of `Cc1ccc(C(=O)C[n+]2cc(-c3ccccc3)n3c2CCCCC3)cc1`, the fluorescence interference ratio is 1.02 (inactive). For `COc1ccc(C(=O)Oc2ccc3oc(=O)cc(C)c3c2)cc1OC`, the fluorescence interference ratio was 0.772 (active).
